# Source: PubChem
# PostGolgi yeast: growth inhibition of a yeast mutant, post-Golgi transport screen; inhibition, % at 10 µM; 0.9% of 98,000 active; AID 739; post-Golgi transport phenotypic cell assay;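 note: yeast cells grown in 1536-well plates; yeast grown about 18 h at 30C before absorbance read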
# PostGolgi ctrl: growth of the yeast control strain, post-Golgi counter-screen; 5% of 98,000 active; efflux-deficient yeast background strain, growth absorbance A615, 16 h; AID 738; inhibition, % at 10 µM
# CYP2C19 activ: activators of human cytochrome P450 2C19; P33261; recombinant CYP2C19, luciferin-H EGE luminescence; stronger effect = higher value; 0 = fully inhibited enzyme, 1 = untreated enzyme; activation factor at 5 µM; 96,000 tested, under 10 active;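 active = activation factor of at least 2 at 5 µM in the primary screen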;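 note: 0 = wells with 2.5 mM tranylcypromine and 1 = vehicle-only wells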
# Target sequence (P33261 whole entry, looked up): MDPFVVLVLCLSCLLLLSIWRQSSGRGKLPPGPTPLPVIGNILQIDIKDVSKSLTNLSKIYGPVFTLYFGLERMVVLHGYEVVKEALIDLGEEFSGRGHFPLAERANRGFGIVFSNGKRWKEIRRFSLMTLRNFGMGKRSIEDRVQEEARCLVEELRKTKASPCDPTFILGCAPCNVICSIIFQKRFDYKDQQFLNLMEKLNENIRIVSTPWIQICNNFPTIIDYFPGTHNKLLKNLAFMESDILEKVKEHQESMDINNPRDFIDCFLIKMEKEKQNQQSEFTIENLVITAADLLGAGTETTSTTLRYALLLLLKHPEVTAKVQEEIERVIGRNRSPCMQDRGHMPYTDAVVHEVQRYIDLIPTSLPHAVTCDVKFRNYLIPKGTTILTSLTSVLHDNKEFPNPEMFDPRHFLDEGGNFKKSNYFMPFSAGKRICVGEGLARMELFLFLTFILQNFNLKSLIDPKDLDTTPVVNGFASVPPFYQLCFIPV
# CYP2C19 inh: blocks human cytochrome P450 2C19. 21% of 96,000 active. inhibition, % at 5 µM. CYP2C19 Supersomes, luciferin-H EGE luminescence, 30 min. AID 778. P33261;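 active = CYP2C19 inhibition above a set limit at 5 µM in the primary screen, cut at about 50% in these data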;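 note: plate controls were negative control wells for no effect and 2.5 mM tranylcypromine positive control for full effect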
# CYP2C9 inh: human CYP2C9 inhibition | CYP2C9 Supersomes, luciferin-H conversion, luminescence | inhibition, % at 5 µM | 20% of 96,000 active;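 active = blocking of liver enzyme CYP2C9 beyond about 50% at 5 µM, limit read from the data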
# CYP2C9 act: activators of human CYP2C9; AID 1024; P11712; recombinant CYP2C9, luciferin-H conversion, luminescence; stronger effect = higher value; factor 1 = untreated enzyme, 0 = blocked; 1.4% of 96,000 active; activation factor at 5 µM;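 active = activation factor of 2 or more for CYP2C9 at a 5 µM dose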;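 note: 0 = sulfaphenazole-blocked wells and 1 = vehicle-only wells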
# * marks the source's active call; other numbers are inactive results; . = no result given. Compounds with a hit are over-represented: about 32% of the library has one in this group of screens. Cut-off read from the data, not from the text of the source, unless noted: active = inhibition above about 30%; inactive = the rest.
SMILES,PostGolgi yeast,PostGolgi ctrl,CYP2C19 activ,CYP2C19 inh,CYP2C9 inh,CYP2C9 act
COc1ccc(OC)c(N2C(=O)CC(C(C)c3ccccc3)C2=O)c1 (stereo unspecified),7,5,0.3,66*,19,0.8
CCOC(=O)C1CCCN(C(=O)CCn2nc(-c3ccccc3)ccc2=O)C1 (stereo unspecified),5,6,1,5,-4,1
COc1ccc(Cn2nnnc2C(c2ccccc2Cl)N2CCN(C)CC2)cc1 (stereo unspecified),11,4,0.7,35,16,0.8
COC(=O)CSc1ccc2c(N)c(C(=O)OC)sc2c1,0,3,0.6,39,33,0.7
CCN(CC(=O)Nc1cccc(OC)c1)C(=O)c1ccc(C)s1,9,-5,0.2,76*,72*,0.3
Cc1ccc(CNC(=O)C2(NC(=O)Nc3ccc(C)cc3)CCCCC2)cc1,-3,10,0.5,46,54*,0.5
Cc1ccc(C)c(SCc2noc(C(=O)NCC3CCCO3)c2C(=O)O)c1 (stereo unspecified),-4,17,0.8,16,13,0.9
O=C(Nc1nc(-c2ccc(Cl)s2)cs1)c1cccs1,-4,23,0.5,54*,85*,0.1
COc1ccc(-c2nnc(SCC(=O)Nc3ccc(C)cc3)n2C)cc1,0,10,0.7,29,40,0.6
Cc1nn(CC(=O)Nc2nnc(CC(=O)N3CCCC3)s2)c(=O)c2ccccc12,.,.,1.2,-18,-18,1.2
CC(=O)Oc1ccc(C(=O)Nc2cc(C)ccc2NC(=O)COc2ccccc2)cc1,-1,1,0.9,11,58*,0.4
O=C(CCn1nnc2ccccc2c1=O)N[C@H](C(=O)O)c1ccccc1,-9,0,1.1,-9,1,1
COc1ccc2c(c1)c1nnc(SCC(=O)N3CCCCC3C)nc1n2C (stereo unspecified),20,3,0.9,12,0,1
COc1ccc(C2C3=C(Nc4ncnn42)c2ccccc2CCC3)cc1 (stereo unspecified),-9,-4,0.1,92*,68*,0.3
Cc1onc(-c2ccccc2Cl)c1C(=O)Nc1nnc(C(C)C)s1,-8,18,0.8,19,59*,0.4
O=C(NCc1nc2ccccc2[nH]1)c1ccc(Cl)c(S(=O)(=O)N2CCCC2)c1,-1,3,0.3,65*,45,0.5
C1CCC(Nc2nnnn2C2CCCCC2)CC1,-5,6,1,4,-8,1.1
COc1ccc(-c2ccnc3nc(N4CCN(c5ccccc5)CC4)nn23)cc1,-2,53*,1.1,-11,61*,0.4
Cn1c(-c2ccc3c(c2)OCO3)cnc1NC(=O)CCC(=O)NCCc1ccccc1,-4,34*,1.2,-16,-1,1
CCCCOc1ccc(-c2nnn(CC(=O)NCCc3c[nH]c4ccccc34)n2)cc1,-15,22,0.9,10,49,0.5
O=[N+]([O-])c1ccc(C(=Nc2cccc3ccccc23)N2CCOCC2)cc1,-2,-3,0.6,38,39,0.6
COc1ccc(-c2noc(COc3ccc4ccccc4c3Br)n2)cc1OC,8,3,0.5,49,24,0.8
COc1cc(C(=O)Oc2ccccc2/C=N/NC(=O)c2ccc(Cl)cc2Cl)cc(OC)c1OC,9,18,0.6,43,97*,0
Cc1cc(C)n(CCOC(=O)c2sc3ccccc3c2Cl)n1,-1,21,0.7,26,-18,1.2
COc1cccc(NC(=O)Cc2nnc(SCC(=O)c3ccccc3)n2C)c1,2,9,.,.,.,.
SMILES,PostGolgi yeast,PostGolgi ctrl,CYP2C19 activ,CYP2C19 inh,CYP2C9 inh,CYP2C9 act
CC12CC(NC(=O)N1c1cccc(C(=O)N3CCN(c4ccccc4)CC3)c1)c1ccccc1O2 (stereo unspecified),3,1,0.4,58*,53*,0.5
CCc1ccc(CNCc2cccnc2)cc1,3,-8,0.2,80*,22,0.8
COc1ccc(CCNS(=O)(=O)c2cccc(S(=O)(=O)N3CCCC3)c2)cc1OC,5,1,0,96*,84*,0.2
COc1ccc(NC(=O)c2c(-c3ccccc3)noc2C)c(OC)c1,-2,25,0.5,46,31,0.7
COc1cc2[nH]c3c(N4CCN(c5ccc(Cl)cc5)CC4)ncnc3c2cc1OC,2,29,1,4,6,0.9
CCOc1cccc(NC(=O)C2CC(=O)N(C)C(=Nc3cccc(F)c3)S2)c1 (stereo unspecified),-2,16,0.5,51*,75*,0.3
CCC(C)(C)NC(=O)CN(C(=O)CNS(=O)(=O)c1ccccc1)c1ccccc1,-5,2,0.9,10,-2,1
Cc1ncc([N+](=O)[O-])n1CC(C)O (stereo unspecified),17,2,0.9,5,31,0.7
CCC(C)N1CC23C=CC(O2)C(C(=O)OCc2ccccc2)C3C1=O (stereo unspecified),6,16,1.1,-5,47,0.5
Cc1cc(C)n(-c2nc3ccccc3nc2N2CCN(S(=O)(=O)c3ccc(F)c(C)c3)CC2)n1,6,8,0.9,7,50*,0.5
CC(c1ccccc1)N1C(=O)c2ccc(C(=O)NCc3ccco3)cc2C1=O (stereo unspecified),0,23,.,.,.,.
Cc1ccccc1Nc1nc(N)nc(CSc2nnc3sc4ccccc4n23)n1,3,1,1.1,-12,-136,2.4*
COC(=O)c1cc(OC)c(OC)cc1NC(=O)c1c(-c2ccccc2)noc1C,-3,13,0.4,56*,75*,0.2
O=C(Nc1ccc(Cl)cc1)N(CCCN1CCOCC1)Cc1cccs1,4,3,0.2,84*,48,0.5
CNC(=O)c1nnn(Cc2ccccc2)c1NC(=O)C(F)(F)F,0,17,1,2,22,0.8
O=C(COc1ccc(Br)cc1CO)Nc1ccccc1,1,14,0.1,89*,71*,0.3
Cc1ccc(NC(=S)N/N=C/c2ccc(OCCC(C)C)cc2)c(C)c1,-8,4,0.8,24,65*,0.4
COc1ccc([N+](=O)[O-])cc1COc1ccc2c(-c3ccccc3)cc(=O)oc2c1,20,6,0.9,6,26,0.7
O=C(NCc1ccccn1)c1ccc(Cl)cc1Cl,-4,13,0.8,24,24,0.8
CCOC(=O)c1c(C2COc3ccccc3O2)csc1NC(=O)c1ccccc1 (stereo unspecified),-4,1,0.8,17,71*,0.3
CCc1ccc2[nH]c(=O)c(CN(CCCN3CCOCC3)C(=O)Nc3ccccc3)cc2c1,-5,4,0.4,56*,48,0.5
Cc1ccc(C2CC(=O)c3cnc(NC(=O)c4ccco4)nc3C2)cc1 (stereo unspecified),-7,3,0.8,20,22,0.8
CC1CCC(NC(=O)CN2CCCN(Cc3ccc(F)cc3Cl)C2=O)CC1 (stereo unspecified),8,3,0.9,6,8,0.9
COc1ccc(C2/C(=C(\O)c3cccc(OC)c3)C(=O)C(=O)N2c2ccccn2)cc1 (stereo unspecified),-20,1,0.7,29,69*,0.3
CCCCn1c(NC(C)CC)nc2c1c(=O)[nH]c(=O)n2C (stereo unspecified),-3,-2,0.9,9,53*,0.5
Fc1ccccc1N1CCN(Cc2nc(-c3ccc(Cl)cc3Cl)no2)CC1,2,2,0.6,38,61*,0.4
